Results on ten compounds are retold here after article PMC5540273 (PLoS ONE, 2017).

One experiment relates to T1, TAK1.
T1 construct: gene MAP3K7
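Note: kd values determined as follow-up on hits from a single-replicate KINOMEscan panel screen.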

Take `CN1C(=O)C(Nc2cc(Cl)c(O)c(Cl)c2)=C(c2ccc(Cl)cc2)C1=O` [SB-404321]: the Kd (usually the free concentration of one partner at which half of the binding sites on the other are occupied at equilibrium, for simple one-to-one binding) in the experiment on SRPK3 was more than 10 µM.
For the compound `CCn1c(-c2ccoc2)nc2cnccc21` [SB-733887], the Kd with TAK1 is more than 10 µM.
Consider `Cc1nnc(-c2ccc3ncn(-c4ccc(S(C)=O)cc4)c3c2)o1` (centres unmarked), for which the Kd in the experiment on TAOK1 and with TAOK3 was more than 10 µM in each case.
`COc1ccc(-c2cc3c(C)nc(N)nc3n([C@H]3CC[C@H](O)CC3)c2=O)cn1` came in with a Kd in the experiment on TBK1 of more than 10 µM.
As for `O=C(NCCNc1ccnc(Nc2ccc(F)cc2)n1)Nc1ccc2c(c1)OCO2` [GSK1379882], the dissociation constant (Kd) in the experiment on TESK1 was more than 10 µM.
Turning to `Cc1cc(Nc2nc(-c3cccc(C)n3)nc3ccccc23)ccn1` [GW872411], the affinity in the experiment on TGFBR1, expressed as Kd, was 0.27 µM.
Regarding `COc1cc2ncn(-c3cc(OCc4ccncc4)c(C(N)=O)s3)c2cc1OC` [GSK336313], in the experiment with TIE1, the equilibrium dissociation constant (Kd) was more than 10 µM.
For the compound `O=C1NC(=O)C(c2ccccc2)=C1Nc1cccc(O)c1` [SB-390534], binding with TLK2 was characterised by a dissociation constant (Kd) of 2.4 µM. In other words, the single-digit micromolar range.
As for `CCCC(=O)Nc1n[nH]c2ncc(-c3cccc4ccccc34)cc12` [SB-642057], the Kd with TLK2 was more than 10 µM.
Consider `COc1cc(OC)cc(-c2cc3cnc(N)nc3nc2NC(=O)NC(C)(C)C)c1`, for which the dissociation constant (Kd) with TNK2 was more than 10 µM.
